Screens from PubChem.
GSH fluor = GSH bead compound fluorescence profile | 190,000 tested, 0.25% active | GSH beads flow cytometry, compound fluorescence 488/530 nm; active compounds read high | fluorescence (KMESF) at 10 µM; in the data active = fluorescence above about 89;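 also: glutathione beads carrying GST-tagged Bcl family fusion proteins plus one bare bead set; values are compound well signal with DMSO vehicle wells as background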
RGS4-Gao reg = human RGS4-Galphao interaction regulation; AID 1415; Multiplexed bead flow cytometry, RGS4-Galphao binding; actives lie on both sides; P09471; 220,000 tested, 0.33% active; binding response (% of control), % at 10 µM; in the data active = binding response below about 49% or above about 150%; inactive = in between;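 also: fluorescent Galphao activated with aluminum fluoride binding bead-coupled RGS4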
Target sequence (P09471 whole entry, looked up): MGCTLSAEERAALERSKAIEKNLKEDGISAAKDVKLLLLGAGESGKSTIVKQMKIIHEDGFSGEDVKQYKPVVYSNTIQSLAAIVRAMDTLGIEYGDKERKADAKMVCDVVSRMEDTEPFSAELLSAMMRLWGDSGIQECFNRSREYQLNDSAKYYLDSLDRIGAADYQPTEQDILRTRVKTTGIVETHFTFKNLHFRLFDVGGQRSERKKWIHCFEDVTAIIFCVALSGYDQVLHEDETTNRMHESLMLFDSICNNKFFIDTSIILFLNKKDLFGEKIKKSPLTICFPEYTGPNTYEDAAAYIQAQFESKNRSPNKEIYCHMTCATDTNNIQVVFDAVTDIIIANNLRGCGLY
RGS8-Gao = modulates binding of RGS8 to human Galphao; AID 1423; P09471; 220,000 tested, 0.34% active; response (percent of control binding), % at 10 µM; multiplexed bead flow cytometry; actives lie on both sides; in the data active = response below about 60% or above about 140%; inactive = in between;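 also: Galphao activated as the GDP aluminium fluoride complex binding bead-coupled RGS8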
RGS7-Gao reg = regulators of human RGS7-Galphao interaction. Multiplexed bead flow cytometry, RGS7-Galphao binding; actives lie on both sides. binding response (% of control), % at 10 µM. P09471. 220,000 tested, 0.35% active; in the data active = binding response below about 49% or above about 150%; inconclusive = no clear call, values can overlap the other calls; inactive = in between;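 also: fluorescent Galphao held in activated GDP-AlF4 state binding bead-coupled RGS7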
RGS16-Gao = RGS16-Galphao interaction regulator (human); O15492+P09471; bead-based flow cytometry RGS16-Galphao binding, fluorescence; actives lie on both sides; binding response (% of control), % at 10 µM; 220,000 tested, 0.38% active; AID 1441;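 also: Galphao activated by GDP with aluminum fluoride before binding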
Avidin fluor = avidin bead compound fluorescence profile. AID 1775. 220,000 tested, 0.38% active. fluorescence (KMESF) at 10 µM. Avidin beads, compound fluorescence 488/530 nm, flow cytometry; active compounds read high; in the data active = fluorescence above about 47
RGS4-Gao HTS = RGS4-Galphao interaction regulator (human); shares compounds with RGS16-Gao; multiplexed bead flow cytometry, RGS–Galpha-o binding; 1,600 tested, 99% active; RGS4–Galpha-o binding response, % at 10 µM; AID 1504;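 also: fluorescently labeled Galpha-o bound to GDP with aluminium fluoride binding biotinylated RGS beads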
Target sequence (P09471 whole entry, looked up): as above
Target sequence (P49798 whole entry, looked up): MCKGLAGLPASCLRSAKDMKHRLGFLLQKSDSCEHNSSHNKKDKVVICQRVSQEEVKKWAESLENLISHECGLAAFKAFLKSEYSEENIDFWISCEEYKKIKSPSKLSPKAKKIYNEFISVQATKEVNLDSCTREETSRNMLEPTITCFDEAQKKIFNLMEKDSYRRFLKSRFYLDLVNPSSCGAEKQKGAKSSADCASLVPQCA
Avidin counter = biotin-avidin bead binding disruption counter-screen; shares compounds with RGS16-Gao; streptavidin beads, fluorescein-biotin binding, flow cytometry; inhibition, % at 10 µM; 1,700 tested, under 10 active;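 active = inhibition above 50%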;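 also: median green fluorescence of gated singlet beads compared with DMSO control wells; 0% = DMSO wells and 100% = complete loss of bead fluorescence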
RGS8-Gao confirm = RGS8-Galphao interaction regulation, single point confirmation; AID 1836; 1,700 tested, 3% active; bead-based flow cytometry RGS8-Galphao binding, fluorescence; actives lie on both sides; shares compounds with RGS16-Gao; binding response (% of control), % at 10 µM; in the data active = binding response below about 72% or above about 130%; inactive = in between;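 also: Galphao activated as GDP AlF4 complex before binding bead RGS8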
RGS7-Gao confirm = confirmation of regulators of human RGS7-Galphao interaction; shares compounds with RGS16-Gao; response (percent of control binding), % at 10 µM; 1,700 tested, 7.8% active; AID 1837; bead-based flow cytometry RGS7-Galphao binding; actives lie on both sides; in the data active = response below about 75% or above about 130%; inactive = in between;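 also: fluorescent Galphao activated with GDP and aluminum fluoride binding bead-coupled RGS7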
RGS16-Gao conf = confirmation of regulators of human RGS16-Galphao interaction; shares compounds with RGS16-Gao; bead-based flow cytometry, RGS16-Galphao binding; actives lie on both sides; response (% of control binding), % at 10 µM; 1,700 tested, 4% active; AID 1838; in the data active = response below about 74% or above about 130%; inactive = in between;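 also: Galphao activated as the GDP aluminium fluoride complex binding bead-coupled RGS16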
RGS4-Gao single = RGS4-Galphao interaction regulation, single point confirmation; 1,700 tested, 4% active; shares compounds with RGS16-Gao; RGS4-Galphao binding, multiplexed bead flow cytometry; actives lie on both sides; binding response (% of control), % at 10 µM; in the data active = binding response below about 74% or above about 130%; inactive = in between
RGS19-Gao conf = confirmation of regulators of human RGS19-Galphao interaction; bead-based flow cytometry RGS19-Galphao binding; actives lie on both sides; shares compounds with RGS16-Gao; AID 1841; 1,700 tested, 5% active; response (percent of control binding), % at 10 µM; in the data active = response below about 50% or above about 160%; inactive = in between;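 also: 100% = no compound control and 0% = blank background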
* = called active by the depositor; i = inactive; u = inconclusive; x = no result shown; [ ] = dose if it differs, or a comment. Shown are actives, neighbours in structure and some others; about 1.2% of the full set was active somewhere. Unless noted, no rule for the calls is given here.

SMILES	GSH fluor	RGS4-Gao reg	RGS8-Gao	RGS7-Gao reg	RGS16-Gao	Avidin fluor	RGS4-Gao HTS	Avidin counter	RGS8-Gao confirm	RGS7-Gao confirm	RGS16-Gao conf	RGS4-Gao single	RGS19-Gao conf
COc1ccc(-c2ocnc2C(=O)Nc2ccccc2N2CCCCC2)cc1	16	128	99	230*[activator]	113	221*	128*	x	x	x	x	x	x
Cc1ccc(OCCNC(=O)C(=O)NCc2ccco2)cc1	28	79	91	u	77	10	x	x	x	x	x	x	x
CC(C(=O)NC(C)(C)C)N1C(=O)c2cccc3cccc(c23)C1=O (stereo not given)	26	98	97	97	99	8	x	x	x	x	x	x	x
CN(C)S(=O)(=O)c1ccc(Cl)c(NC(=O)CN2C(=O)NC(C)(C3CC3)C2=O)c1 (stereo not given)	x	98	97	u	99	x	x	x	x	x	x	x	x
CCCCN1C(=O)NC(NC(C)=O)(C(F)(F)F)C1=O (stereo not given)	12	100	100	100	103	7	x	x	x	x	x	x	x
C#Cc1ccc([C@H]2C=C(C(=O)NCc3ccccc3)O[C@@H](OCC)[C@@H]2CCCO)cc1	21	101	103	101	100	6	x	x	x	x	x	x	x
COc1ccc2c(c1OC)C(=O)OC2Nc1ccc(S(=O)(=O)N=C(N)N)cc1 (stereo not given)	x	88	96	u	92	5	x	x	x	x	x	x	x
CSC1=N/C(=C/c2cccnc2)C(=O)N1Cc1ccccc1	x	-9.4*	12*	u	-5.1*	-2	x	0	97	95	98	100	60
CCOC(=O)Cc1csc(NC(=O)CSc2nnc(-c3ccc(F)cc3)o2)n1	12	61	72	57	-13*	3	61*	-1	95	68*	84	80	54
CCOC(=O)c1ccc(Oc2c(C)oc3cc(OS(C)(=O)=O)ccc3c2=O)cc1	18	99	99	100	96	6	x	x	x	x	x	x	x
CCN1CCN(Cc2c(O)ccc3c2O/C(=C\C=C\c2ccccc2)C3=O)CC1	11	106	117	103	187*[activator]	17	106*	-1	100	101	99	101	100
CCN=C1SC(CC(=O)NCC)C(=O)N1CC (stereo not given)	43	259*[activator]	118	213*[activator]	519	74*	x	-1	99	104	103	100	106
CCN(CC)S(=O)(=O)c1cccc(C(=O)N/N=C/c2ccc(O)c(O)c2O)c1	1	43*	51*	31*	-61	-1	x	1	64*	61*	57*	63*	16*
CCOC(=O)c1c(C)nc(SCC(N)=O)c(C#N)c1-c1ccccc1	13	111	125	104	182*[activator]	3	111*	0	115	108	114	108	92
Cc1ccc(-c2nc3cccnc3s2)cc1NS(=O)(=O)c1ccc2c(c1)CCCC2	16	28*	46*	32*	29	2	x	0	104	102	103	104	107
O=C(NCCc1ccncc1)Nc1cccc(Cl)c1	6	87	94	84	89	7	x	x	x	x	x	x	x
CCc1nccn1S(=O)(=O)c1cc(Br)ccc1OC	23	102	99	101	101	32	x	x	x	x	x	x	x
Cc1nc(Cl)c(Cl)n1CCOc1ccccc1	x	-14*	6.8*	u	-7.5*	-2	x	1	101	108	103	105	101
CC1CCN(c2nnc(N3CCC(C)CC3)c3ccccc23)CC1	19	20*	18*	12*	11*	0	x	0	99	90	96	92	87
COc1ccc(N=C(c2ccccc2)c2c(C)[nH]n(-c3ccccc3)c2=O)c(OC)c1	x	101	102	u	103	8	x	x	x	x	x	x	x
COc1cccc(CNC(=O)C2CCN(S(=O)(=O)c3ccc4c(c3)CCC(=O)N4)CC2)c1	21	110	141*[activator]	111	244	4	110*	0	107	102	108	104	116
COc1cccc(NC(=O)c2ccc(NC(=O)C3CC(=O)OC34CCCCC4)cc2)c1 (stereo not given)	7	99	99	98	99	10	x	x	x	x	x	x	x
CCOc1ccccc1/C=N/NC(=O)c1cccc(S(=O)(=O)N(CC)CC)c1	11	93	100	92	94	11	x	x	x	x	x	x	x
CC(=NCCCn1ccnc1)c1c(C)[nH]n(-c2ccc([N+](=O)[O-])cc2)c1=O	16	102	102	102	98	11	x	x	x	x	x	x	x
CN=c1scc(C)n1/N=C/c1ccc(O)c(O)c1O	8	64	48*	53	30	6	64*	-2	71*	57*	64*	77	29*
SMILES	GSH fluor	RGS4-Gao reg	RGS8-Gao	RGS7-Gao reg	RGS16-Gao	Avidin fluor	RGS4-Gao HTS	Avidin counter	RGS8-Gao confirm	RGS7-Gao confirm	RGS16-Gao conf	RGS4-Gao single	RGS19-Gao conf
COC(=O)c1ccccc1NC(=S)N(Cc1ccc2c(c1)OCO2)Cc1cc2ccc(C)cc2[nH]c1=O	8	105	105	103	107	16	x	x	x	x	x	x	x
S=c1[nH]nc(-c2ccc3ccccc3n2)n1-c1ccc(Cl)cc1	12	110	114	119	177*[activator]	4	110*	-2	91	101	92	95	99
COc1cccc(-c2cnc(NCc3cc(Cl)ccc3O)n2C)c1	21	117	114	160*[activator]	145	55*	117*	x	x	x	x	x	x
Cc1[nH]n(-c2ccccc2)c(=S)c1C=Nc1cccc([N+](=O)[O-])c1	9	95	69	107	19*	7	95*	0	54*	84	5.9*	86	9.1*
O=c1[nH]c(C2CCCN(S(=O)(=O)c3ccc(F)cc3)C2)nc2c1nnn2Cc1ccccc1 (stereo not given)	14	106	103	105	106	10	x	x	x	x	x	x	x
CC1CCN(S(=O)(=O)c2cccc(C(=O)Oc3ccc([N+](=O)[O-])cc3)c2)CC1	11	97	83	114	24*	8	97*	2	98	105	100	102	89
